Here are results for 95 compounds from PubChem BioAssay AID720541 (National Center for Advancing Translational Sciences (NCATS), 2013).

Structures are written as SMILES. The campaign covered roughly 1,300 compounds. About 420 (32%) were called active. Inconclusive results (about 32%) are left out. Calls come from the whole dose curve; as a rule, active = well fitted inhibition curve with a large enough effect; inconclusive = small, poorly fitted or top-dose-only effect; inactive = no such curve, though single readings can be large or run the other way. This is one part of the list. A call without a number means that no potency is given here.
Potency is the fitted concentration of half-maximal effect.

In this assay the target is C-terminal-binding protein 1 (Homo sapiens) (UniProt Q13363). The assay can be described thus: qHTS for Inhibitors of the Phosphatase Activity of Eya2: Carboxyl-terminal binding protein (CtBP) Counterscreen for Cherry-picked Compounds. Note: nearly all actives have a fitted effect of over 65% in size. The following applies: purified protein-protein binding, AlphaScreen, 3 h; series mostly up to 46.1 µM. An outline of the steps: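 AlphaScreen using 25 nM GST-E1A with 25 nM CtBP-6xHIS; compounds at 2.5 nM–46 uM final, 2 h at room temperature, then donor/acceptor beads (20 ug/mL) for 1 h in the dark. Signal normalized to E1A peptide inhibitor (maximum inhibition) and DMSO.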
For `COc1ccc(S(=O)(=O)c2c(O)c3ccc(C(=O)Nc4cccc(F)c4)cc3[nH]c2=O)cc1`, the Potency was 0.536 µM (active).

As for `COc1cc(NC(=O)c2cccs2)c(OC)cc1NC(=O)CCC(=O)Nc1ccc2ncccc2c1`, the Potency was 1.69 µM (active).

Consider `COc1ccc(N(CC(=O)Nc2cccc(C(C)=O)c2)S(=O)(=O)c2ccc(NC(C)=O)cc2)cc1`, for which the Potency result is “inactive”.

For `CC(=O)Nc1ccc(S(=O)(=O)Nc2cccc3cccnc23)cc1`, the Potency was 4.26 µM (active).

As to `O=S(=O)(c1ccc(Cl)s1)N1CCc2ccccc2C1`, the Potency entry was “inactive”.

In the case of `COc1ccc(-c2csc(Nc3ccc(S(N)(=O)=O)cc3)n2)cc1OC`, the Potency is 15.1 µM (active).

With `CC1=CC(C)(C)n2c(O)c(C3=NC(=S)NC3=O)c3cc(OC(=O)c4cccc5ccccc45)cc1c32`, the Potency entry was “inactive”.

On to `Cc1n[nH]c(=S)n(NC(=O)CC(=O)Nn2c(=S)[nH]nc(C)c2=O)c1=O`, for which the Potency was 1.2 µM (active).

For `CN(C)c1ccc(C2C=Cc3ccccc32)c2ccccc12` (stereo not given), the Potency was 9.53 µM (active).

In the case of `N#Cc1c(N)n(-c2cccc(C(=O)O)c2)c2nc3ccccc3nc12`, the Potency is 10.7 µM (active).

In the case of `NNC(=O)c1nc[nH]c1C(=O)Nc1ccccn1`, the Potency is 8.49 µM (active).

On to `CCOC(=O)CN1C(=O)/C(=C2\SC(=S)N(NC(=O)c3cccnc3)C2=O)c2ccccc21`, for which the Potency is 13.5 µM (active).

In the case of `Cc1ccc(SCc2nc(N)nc(Nc3ccccc3C)n2)cc1C`, the Potency result was “inactive”.

Take `CC(=O)Oc1cccc2c1C(=O)c1c(OC(C)=O)cc(C(=O)O)cc1C2=O`: the Potency is 12 µM (active).

As to `NC(=O)C1CCN(CC(=O)Nc2ccc3c(c2)OCO3)CC1`, the Potency result was “inactive”.

For `COc1ccc(C(=O)OCC(=O)Nc2ccc(N3CCOCC3)cc2)cc1`, the Potency result is “inactive”.

As for `Cc1cc(C(=O)CSc2nc(N)cc(N)n2)c(C)n1C1CC1`, the Potency result was “inactive”.

As for `O=C(Nc1cc([N+](=O)[O-])ccc1O)c1cccc(C(=O)Nc2cc([N+](=O)[O-])ccc2O)c1`, the Potency was 6.01 µM (active).

For `CN(CC(=O)Nc1cccc(F)c1)C(=O)c1ccc(COc2ccccc2)cc1`, the Potency entry was “inactive”.

As for `Cc1cc(NC(=O)c2ccccc2F)ncc1NC(=O)c1cccs1`, the Potency is 12 µM (active).

On to `Cc1ccc(OCC(=O)Nc2cc(NC(=O)COc3ccc(C)c(C)c3)cc(C(=O)O)c2)cc1C`, for which the Potency result was “inactive”.

Regarding `O=C(/C=C/c1ccccc1)Oc1cccc2cccnc12`, the Potency was 2.39 µM (active).

Consider `O=C(c1cccs1)N1CCC(c2nc3c(nnn3Cc3cccc(Cl)c3)c(=O)[nH]2)CC1`, for which the Potency was 12 µM (active).

Regarding `O=C1NC(=O)/C(=C\c2ccccc2OCc2cccc([N+](=O)[O-])c2)N1`, the Potency result is “inactive”.

On to `CCOc1ccc2[nH]c3nc(SCC(=O)NC4CCCC4)nnc3c2c1`, for which the Potency entry was “inactive”.

As for `CCc1nc2ccc(C(=O)NCCOc3ccc(OC)cc3)cn2c1N(CCC(C)C)CCN(C)C`, the Potency entry was “inactive”.

On to `COc1ccc(-n2c(SCC(=O)Nc3cc(C(=O)O)ccc3C)nc3ccccc3c2=O)cc1Cl`, for which the Potency is 8.49 µM (active).

For the compound `O=C(CCS(=O)(=O)c1ccc(Br)cc1)N1CCCCCC1`, the Potency entry is “inactive”.

In the case of `O=C1C(NS(=O)(=O)c2ccc(Br)cc2)=C(N2CCCCC2)C(=O)c2ccccc21`, the Potency is 13.5 µM (active).

On to `COc1ccccc1OCC(=O)Nc1ccc(C(=O)Nc2ccccc2C(=O)O)cc1`, for which the Potency was 16.9 µM (active).

Regarding `CC1=C(C(=O)OC(C)C)C(c2ccc(N(C)C)cc2)C2=C(CC(C)(C)CC2=O)N1` (stereo not given), the Potency result was “inactive”.

With `CCC(=O)Nc1ccc(-c2nnc(SCc3ccccc3)n2C)cc1`, the Potency entry is “inactive”.

With `O=C(NN=C1CCCC1)c1[nH]c2ccc(Br)cc2c1-c1ccccc1`, the Potency entry was “inactive”.

Regarding `O=C(Nc1ccc(-c2nc3cccnc3s2)cc1)C1CCCO1` (stereo not given), the Potency result is “inactive”.

Take `COc1ccc(C2c3[nH]c4ccccc4c3C[C@H]3C(=O)N(C4CCN(Cc5ccccc5)CC4)CC(=O)N23)cc1OC` (stereo not given in full): the Potency entry was “inactive”.

Regarding `CCOC(=O)c1ccc(NC(=S)N2CCN(CCN=CC3=C(O)CC(c4ccccc4)CC3=O)CC2)cc1` (stereo not given), the Potency entry is “inactive”.

In the case of `Cn1c(=O)n(CCO)c(=O)c2c1nc(Br)n2Cc1ccccc1`, the Potency entry was “inactive”.

As to `CCOC(=O)c1sc(NC(=O)CSc2nc(O)c(Cc3ccccc3)c(=O)[nH]2)nc1C`, the Potency is 16.9 µM (active).

In the case of `CC1Cc2ccccc2N1NC(=O)c1ccc(Cl)c(S(N)(=O)=O)c1` (stereo not given), the Potency result is “inactive”.

Consider `Cn1nc([N+](=O)[O-])nc1Sc1cccc2cccnc12`, for which the Potency was 2.69 µM (active).

Consider `CN(C)c1ccc(C=C2C=Cc3ccccc32)cc1`, for which the Potency is 7.57 µM (active).

Take `CC(C)(C)C(=O)[C@H]1[C@H](c2ccccc2)[C@@]2(N=C(c3ccccc3)OC2=O)C2c3ccccc3C=NN21` (stereo not given in full): the Potency result was “inactive”.

`O=C(COC(=O)c1n[nH]c(=O)c2ccccc12)Nc1cccc(S(=O)(=O)N2CCOCC2)c1`: the Potency result was “inactive”.

For `O=C(COC(=O)c1cc(=O)[nH]c2ccccc12)Nc1cccc(S(=O)(=O)N2CCOCC2)c1`, the Potency result was “inactive”.

Consider `Brc1ccc(CSc2ccc3nnc(-c4cccnc4)n3n2)cc1`, for which the Potency entry was “inactive”.

As to `COCCNC(=O)c1cccc(OC2CCN(Cc3ccc(F)cc3OC)CC2)c1`, the Potency result was “inactive”.

Take `C/C(=C1/C=Nc2ccccc21)c1ccc(N(C)C)cc1`: the Potency was 16.9 µM (active).

`O=C(O)c1ccccc1-c1ccccc1C(=O)Nc1ccc2c(c1)[nH]c(=O)c1ccccc12`: the Potency is 7.57 µM (active).

Regarding `Cc1ccccc1N=C1NC(=O)/C(=C/c2cccn2C)S1`, the Potency result was “inactive”.

`O=c1cc(Nc2ccc3c(c2)OCO3)[nH]c(=O)n1-c1ccc(Br)cc1`: the Potency result was “inactive”.

With `OC(COc1ccc2cc(Br)ccc2c1)Cn1ccnc1` (stereo not given), the Potency result is “inactive”.

On to `OC(c1ccc(Cl)cc1)c1nccc2ccccc12` (stereo not given), for which the Potency result was “inactive”.

In the case of `N#C/C(=C/c1ccc(OC(=O)c2ccc(Br)s2)cc1)c1nc2ccccc2[nH]1`, the Potency result is “inactive”.

`CCC(=O)NC(c1ccc(OC)c(OC)c1)c1cc(Cl)c2cccnc2c1O` (stereo not given): the Potency was 1.69 µM (active).

On to `O=C(c1cccc(S(=O)(=O)Nc2ccccc2Cl)c1)N1CCN(c2ccccc2O)CC1`, for which the Potency is 15.1 µM (active).

Regarding `Oc1ccccc1C=NC1CCCCC1N=Cc1ccccc1O` (stereo not given), the Potency was 15.1 µM (active).

On to `CCc1cc2c(=O)[nH]c(-c3ccccn3)nc2s1`, for which the Potency was 1.9 µM (active).

As to `CCC(=O)Nc1ccc(C(=O)COC(=O)c2nc3nccc(C)n3n2)cc1`, the Potency result is “inactive”.

In the case of `O=C(C1CCN(c2nnc(-n3cccc3)s2)CC1)N1CCOCC1`, the Potency entry was “inactive”.

In the case of `C[C@@H](NC(=O)c1nc[nH]c1C(=O)N[C@@H](Cc1ccccc1)C(=O)OC(C)(C)C)c1ccccc1`, the Potency entry was “inactive”.

For `Cc1csc(NC(=O)c2cc(=O)[nH]c3ccccc23)n1`, the Potency is 19 µM (active).

Take `Cn1c(=O)n(Cc2ccc(F)cc2)c(=O)c2c1nc1n2CCN1Cc1ccco1`: the Potency is 10.7 µM (active).

As for `CC1=NN(c2ccccc2)C(=O)/C1=C\C=C1/N(C)c2ccccc2C1(C)C`, the Potency was 9.53 µM (active).

Take `CN(C)C(CNC(=O)c1ccc2c(c1)S(=O)(=O)c1ccccc1C2=O)c1ccco1` (stereo not given): the Potency entry was “inactive”.

For `COc1ccc(-c2cn3c(C)c(C(=O)NCc4ccc5c(c4)OCO5)sc3n2)cc1`, the Potency entry was “inactive”.

For `Cc1ccc(S(=O)(=O)N2c3ccccc3-c3c(ssc3=S)C2(C)C)cc1`, the Potency is 15.1 µM (active).

As for `O=c1[nH]c(SCCOc2ccccc2F)nc2ccccc12`, the Potency result is “inactive”.

Consider `O=C1CCCC2=C1C(c1ccco1)Nc1ccc3ccccc3c12` (stereo not given), for which the Potency entry was “inactive”.

On to `COc1cc([C@H]2Oc3cc([C@H]4Oc5cc(O)cc(O)c5C(=O)[C@@H]4O)ccc3O[C@@H]2CO)ccc1O`, for which the Potency result is “inactive”.

As to `CCOC(=O)N1CCC(NC(=O)c2cc3c(-c4ccccc4F)nn(C)c3s2)CC1`, the Potency result is “inactive”.

Turning to `COCC(C)n1c(-c2ccc3c(c2)NC(=O)CO3)csc1=Nc1ccc(OC(F)F)cc1` (stereo not given), the Potency result was “inactive”.

Regarding `O=C(/C=C\c1ccccc1)Oc1cccc2cccnc12`, the Potency was 3.38 µM (active).

For the compound `CCC(=O)NC(c1cccs1)c1cc(Cl)c2cccnc2c1O` (stereo not given), the Potency was 1.69 µM (active).

Consider `Cc1cccc(NC(=S)N(CCN2CCOCC2)Cc2cc3cc4c(cc3[nH]c2=O)OCCO4)c1`, for which the Potency result was “inactive”.

As to `O=C(CSc1ccc2nnc(-c3ccccn3)n2n1)Nc1ccccc1`, the Potency is 10.7 µM (active).

Consider `CCC(C)Nc1nc(-c2ccccn2)nc2ccccc12` (stereo not given), for which the Potency is 9.53 µM (active).

For `Clc1cccc(-c2ccc(CNCc3ccccn3)o2)c1`, the Potency was 16.9 µM (active).

Take `CCCCC(=O)NC(c1ccco1)c1cc(Cl)c2cccnc2c1O` (stereo not given): the Potency was 4.78 µM (active).

For `COc1cc(C2C(C#N)=C(N)Oc3n[nH]c(C)c32)ccc1OC(=O)c1ccccc1` (stereo not given), the Potency is 8.49 µM (active).

With `Cn1cc(SCC(=O)Nc2ccc3c(c2)OCCO3)c2ccccc21`, the Potency entry is “inactive”.

For the compound `CCCc1nc(N2CCN(C)CC2)c2sc(=S)n(-c3ccccc3)c2n1`, the Potency result was “inactive”.

For `CCOc1cc(C=NNC(=O)c2cccc(S(=O)(=O)N3CCCC3)c2)ccc1O`, the Potency was 7.57 µM (active).

In the case of `COc1ccc(C(=O)Nc2ccc3nc(C)sc3c2)cc1S(=O)(=O)N1CCOCC1`, the Potency is 21.3 µM (active).

Take `CCOC(=O)NNc1nncc2ccccc12`: the Potency result was “inactive”.

Consider `CC1(C)CC2CC(C)(CN2/C=N/c2sc3c(c2C#N)CC(C)(C)NC3(C)C)C1` (stereo not given), for which the Potency entry was “inactive”.

`COc1cc(OC)c(OC)cc1/C=C1\CC(C)C/C(=C\c2cc(OC)c(OC)cc2OC)C1=O` (stereo not given): the Potency result was “inactive”.

`COc1ccc([C@H]2CC(=O)C=C(c3ccnc4ccc(Cl)cc34)C2)cc1`: the Potency entry is “inactive”.

Take `Cc1nn2c(c1-c1ccccc1)NC1=C(C(=O)CCC1)C2c1ccccc1` (stereo not given): the Potency result is “inactive”.

On to `CCOc1ccc(Nc2nc(N)nc(CN(C)C3CCCCC3)n2)cc1`, for which the Potency result is “inactive”.

For `O=C(CNC(=O)c1cccs1)OCC(=O)c1ccc(Cl)cc1`, the Potency result is “inactive”.

`CCC(C)Nc1ccc(NC(C)CC)cc1` (stereo not given): the Potency was 0.0849 µM (active).

Consider `Cc1onc(-c2ccccc2Cl)c1C(=O)N(Cc1ccc(N(C)C)cc1)C(C)C`, for which the Potency entry is “inactive”.

Take `CC(C)n1ncc2c(C(=O)N3CCN(Cc4ccc(Br)s4)CC3)cc(C3CC3)nc21`: the Potency result was “inactive”.

Take `Cc1cc(C)n2nc(C(=O)NC3CCCc4ccccc43)nc2n1` (stereo not given): the Potency entry is “inactive”.

Take `O=C(/C=C/c1ccco1)Nc1ccccc1N1CCCC1`: the Potency entry was “inactive”.
